PubChem BioAssay AID1159580 (chemical genetic matrix, 2015)
Several values for one entry are separate records, joined by “and”; a condition that tells them apart may be missing. Identical values can stand only once. In all, about 5,500 compounds went through this assay and about 2,000 (36%) were called active. Inconclusive results (about 18%) are left out. No stated cut-off is given here; in the data, active means normalized growth mostly below about 0.91 (no sharp cut-off); inconclusive means no clear call, values can overlap the other calls; inactive means mostly above about 0.92. The list shows a part of the results.

Assay: chemical genetic growth profiling, strain panel (AID 1159580);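 further: tested at 20 µM; growth read once vehicle control cultures reached saturation at 30 °C; 1 = growth at the plate median or of vehicle wells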
Details: S. cerevisiae deletion strains, growth OD

Measured: normalized growth

CC1(C)S[C@@H]2[C@H](NC(=O)COc3ccccc3)C(=O)N2[C@H]1C(=O)O
inactive: locus YAL013W, strain DEP1, stronger effect = lower value 1 | locus YAL021C, strain ccr4, stronger effect = lower value 1.01 | locus YAL026C, strain drs2, stronger effect = lower value 1 | locus YAL030W, strain snc1, stronger effect = lower value 0.989 | locus YBL061C, strain skt5, stronger effect = lower value 0.985 | locus YBR009C, strain hhf1, stronger effect = lower value 1.01 | locus YBR021W, strain FUR4, stronger effect = lower value 1.02 | locus YBR023C, strain chs3, stronger effect = lower value 0.996 | locus YBR171W, strain sec66, stronger effect = lower value 0.969 | locus YBR229C, strain ROT2, stronger effect = lower value 1 | locus YBR231C, strain swc5, stronger effect = lower value 0.975 | locus YBR279W, strain paf1, stronger effect = lower value 0.999 | locus YCL011C, strain gbp2, stronger effect = lower value 1 | locus YCL016C, strain dcc1, stronger effect = lower value 1.02 | locus YCL029C, strain bik1, stronger effect = lower value 1.04 | locus YCL069W, strain vba3, stronger effect = lower value 0.993 | locus YCR088W, strain abp1, stronger effect = lower value 0.997 | locus YDL005C, strain med2, stronger effect = lower value 0.994 | locus YDL035C, strain GPR1, stronger effect = lower value 1.01 | locus YDL040C, strain nat1, stronger effect = lower value 0.993 | locus YDL074C, strain BRE1, stronger effect = lower value 1.01 | locus YDL101C, strain DUN1, stronger effect = lower value 1.01 | locus YDL134C, strain PPH21, stronger effect = lower value 1.01 | locus YDL185W, strain tfp1, stronger effect = lower value 1.01 | locus YDL192W, strain arf1, stronger effect = lower value 1.03 | locus YDR001C, strain nth1, stronger effect = lower value 0.99 | locus YDR069C, strain doa4, stronger effect = lower value 0.98 | locus YDR101C, strain arx1, stronger effect = lower value 1.02 | locus YDR137W, strain rgp1, stronger effect = lower value 0.975 | locus YDR150W, strain NUM1, stronger effect = lower value 0.999 | locus YDR159W, strain sac3, stronger effect = lower value 1 | locus YDR162C, strain NBP2, stronger effect = lower value 1.01 | locus YDR195W, strain ref2 0.955 | locus YDR297W, strain sur2, stronger effect = lower value 0.991 | locus YDR318W, strain mcm21, stronger effect = lower value 1.02 | locus YDR334W, strain swr1, stronger effect = lower value 0.993 | locus YDR335W, strain msn5, stronger effect = lower value 0.986 | locus YDR388W, stronger effect = lower value 1.02 | locus YDR392W, strain spt3, stronger effect = lower value 1.03 | locus YDR502C, strain sam2, stronger effect = lower value 1.03 | locus YEL003W, strain gim4, stronger effect = lower value 0.997 | locus YEL037C, strain rad23, stronger effect = lower value 0.992 | locus YEL061C, strain CIN8 (second series), stronger effect = lower value 0.986 | locus YEL061C, strain CIN8, stronger effect = lower value 1 | locus YER015W, strain faa2, stronger effect = lower value 0.999 | locus YER016W, strain bim1, stronger effect = lower value 1 | locus YER110C, stronger effect = lower value 1.02 | locus YER111C, strain swi4, stronger effect = lower value 0.99 | locus YER155C, strain BEM2 (second series), stronger effect = lower value 0.977 | locus YER155C, strain BEM2, stronger effect = lower value 0.999 | locus YER167W, strain BCK2, stronger effect = lower value 1 | locus YFR010W, strain ubp6, stronger effect = lower value 0.98 | locus YGL078C, strain dbp3, stronger effect = lower value 1.02 | locus YGL086W, strain mad1, stronger effect = lower value 1.01 | locus YGL167C, strain pmr1, stronger effect = lower value 0.996 | locus YGL173C, strain kem1, stronger effect = lower value 0.991 | locus YGL227W, strain vid30, stronger effect = lower value 0.984 | locus YGL240W, strain doc1, stronger effect = lower value 0.976 | locus YGL248W, strain PDE1, stronger effect = lower value 1.01 | locus YGL253W, strain hxk2, stronger effect = lower value 0.998 | locus YGR078C, strain PAC10, stronger effect = lower value 1.01 | locus YGR135W, strain pre9, stronger effect = lower value 1.02 | locus YGR229C, strain SMI1, stronger effect = lower value 1.01 | locus YGR252W, strain gcn5, stronger effect = lower value 1.02 | locus YHR013C, strain ard1, stronger effect = lower value 1 | locus YHR027C, strain rpn1, stronger effect = lower value 1.01 | locus YHR030C, strain SLT2, stronger effect = lower value 1.01 and 0.967 | locus YHR079C, strain IRE1 (second series), stronger effect = lower value 1.02 | locus YHR079C, strain IRE1, stronger effect = lower value 0.98 | locus YHR094C, strain hxt1, stronger effect = lower value 1.02 | locus YHR129C, strain ARP1, stronger effect = lower value 1 | locus YHR142W, strain chs7, stronger effect = lower value 1.01 | locus YHR200W, strain rpn10, stronger effect = lower value 1.02 | locus YIL066C, strain RNR3, stronger effect = lower value 1.01 | locus YIL073C, strain SPO22, stronger effect = lower value 1.07 | locus YIL125W, strain kgd1, stronger effect = lower value 1.02 | locus YIR030C, strain dcg1, stronger effect = lower value 1.03 | locus YJL092W, strain hpr5, stronger effect = lower value 0.976 | locus YJL095W, strain BCK1 (second series), stronger effect = lower value 0.99 | locus YJL095W, strain BCK1, stronger effect = lower value 1.01 and 0.99 | locus YJL115W, strain asf1, stronger effect = lower value 0.988 | locus YJL129C, strain trk1, stronger effect = lower value 0.955 | locus YJL134W, strain LCB3, stronger effect = lower value 1 | locus YJL154C, strain vps35, stronger effect = lower value 0.988 | locus YJL164C, strain tpk1, stronger effect = lower value 1.02 | locus YJL166W, strain qcr8, stronger effect = lower value 0.953 | locus YJL168C, strain set2, stronger effect = lower value 1.02 | locus YJL187C, strain SWE1 (second series), stronger effect = lower value 1.01 | locus YJL187C, strain SWE1, stronger effect = lower value 0.997 | locus YJR043C, strain POL32, stronger effect = lower value 1.01 | locus YJR066W, strain TOR1, stronger effect = lower value 0.92
